# Where a name gives a salt, the structure may show the parent alone.
# Key:
# Experiment in all cases: Euclidean distance of Cell Painting phenotypic profile (signed KS, 77 features) to DMSO centroid (dimensionless distance); higher = stronger phenotypic change vs DMSO (phenoactivity)
# Settings in all cases: 48 h; 5 or 10 uM (library dependent)
# 786-O = tested on: 786-O
# Method in brief: (§1)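 At 10 or 5 uM, as set by the library, and 0.1% DMSO final, compounds were applied for 48 h to five cancer lines and one healthy fibroblast line. Stained cells were imaged confocally at 20X in 9 fields per well, and Harmony extracted 77 features scored as signed Kolmogorov-Smirnov statistics against vehicle wells on the same plate. Profiles underwent plate-position correction, correlation weighting and replicate averaging at the top dose. Phenoactivity is the Euclidean distance from each such profile to the median vehicle profile.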
# A549 = tested on: A549
# Method in brief: as §1
# DU145 = tested on: DU145
# Method in brief: as §1
# FB = tested on: FB
# Method in brief: as §1
# HEPG2 = tested on: HEPG2
# Method in brief: as §1
# OVCAR4 = tested on: OVCAR4
# Method in brief: as §1
Compound,Euclidean distance (786-O),Euclidean distance (A549),Euclidean distance (DU145),Euclidean distance (FB),Euclidean distance (HEPG2),Euclidean distance (OVCAR4)
C=C(C)[C@@H]1[C@H]2OC(=O)[C@@H]1[C@]1(O)C[C@H]3O[C@]34C(=O)O[C@H]2[C@]14C [Picrotoxinin],1.37,1.86,0.846,0.954,0.815,1.26
COc1cc2c(c(OC)c1OC)-c1ccc(OC)c(=O)cc1[C@@H](NC(C)=O)CC2 [Colchicine],3.12,3.04,4.54,2.88,3.8,3.18
CC[N+](C)(CC)CCOC(=O)C(O)(c1ccccc1)c1ccccc1 [Methylbenactyzine Bromide],0.693,0.883,0.575,0.967,0.532,1.45
CC(C)C(Br)C(=O)NC(N)=O (configuration not stated) [Bromisoval],1.54,0.435,2.15,0.988,0.659,0.646
CN1[C@@H]2CC(O)C[C@H]1[C@@H]1O[C@@H]12 (some centres not stated) [Scopine HCl],0.344,0.885,0.479,0.66,0.893,0.714
CC(=O)Nc1ccc(Cc2ccc(NC(C)=O)cc2)cc1,1.08,2.27,0.674,0.9,0.667,1.25
Cc1sc2c(c1C)C(c1ccc(Cl)cc1)=N[C@@H](CC(=O)Nc1ccc(O)cc1)c1nnc(C)n1-2,2.95,2.08,2.15,4.11,1.91,1.77
CCC1(c2ccc(N)cc2)CCC(=O)NC1=O (configuration not stated) [Aminoglutethimide],1.19,0.545,0.574,1.37,0.54,1.67
CC[C@@H](CO)NC(=O)[C@@H]1C=C2c3cccc4c3c(cn4C)C[C@H]2N(C)C1 [Methysergide Maleate],0.845,0.577,0.772,0.909,0.822,1.34
CC1(C)C(C=C(Cl)Cl)C1C(=O)OCc1cccc(Oc2ccccc2)c1 (configuration not stated) [Permethrin],1.12,0.946,1.16,0.816,0.999,1.43
COCC1(CO)C(=O)C2CCN1CC2 (configuration not stated),3.17,3.25,4.09,3.41,2.42,2.18
NC(=O)CN1CC(O)CC1=O (configuration not stated) [Oxiracetam],1.07,0.677,0.989,1.39,0.778,0.764
CC(C)[C@H](N)C(=O)N1CCC[C@H]1B(O)O [Talabostat (Val-boroPro. PT-100)],1.38,0.905,1.12,1.08,0.878,0.712
COc1cc2c(cc1OC)[C@@]13CCN4CC5=CCO[C@H]6CC(=O)N2[C@H]1[C@H]6[C@H]5C[C@H]43 [Brucine sulfate salt hydrate],1.36,0.862,0.987,1.47,0.722,0.846
C=C1C[C@@H]2[C@H](CC[C@]3(C)C(=O)CC[C@@H]23)[C@@]2(C)C=CC(=O)C=C12 [Exemestane],1.7,1.06,0.488,1,0.7,1.37
CCN(CC)CCOC(=O)C(O)(c1ccccc1)c1ccccc1 [Benactyzine hydrochloride],1.27,0.786,1.33,0.83,0.592,1.71
O=C(O[C@H]1C[N+]2(CCCOc3ccccc3)CCC1CC2)C(O)(c1cccs1)c1cccs1 [Aclidinium Bromide],1.15,1.13,1.29,0.774,0.61,1.23
C[N+]12CCC(CC1)C(OC(=O)C(O)(c1ccccc1)c1ccccc1)C2 (configuration not stated) [Clidinium Bromide],0.785,0.788,0.87,0.845,0.445,0.671
CC(C)(C)NCC(O)c1ccccc1Cl (configuration not stated) [Tulobuterol hydrochloride],0.975,0.768,0.82,0.711,0.75,1.75
O=C(O)CNC(=O)c1c(O)c2ccccc2n(Cc2ccccc2)c1=O,0.98,0.849,1.14,1.06,0.682,0.719
COC[C@H]1OC(=O)c2coc3c2[C@@]1(C)C1=C(C3=O)[C@@H]2CCC(=O)[C@@]2(C)C[C@H]1OC(C)=O [Wortmannin],1.37,1.06,1.2,2.24,0.655,1.14
CCNC(=O)C[C@@H]1N=C(c2ccc(Cl)cc2)c2cc(OC)ccc2-n2c(C)nnc21,1.96,1.78,1.76,3.4,1.26,1.66
CC(C)OC(=O)[C@H](C)N[P@](=O)(CO[C@H](C)Cn1cnc2c(N)ncnc21)Oc1ccccc1 [Tenofovir Alafenamide (GS-7340)],1.71,1.16,1.44,1.85,2.92,1.58
Cc1ccccc1-n1c(Cn2ncc3c(N)ncnc32)nc2cccc(C)c2c1=O,0.868,0.946,1.12,0.901,2.23,1.03

Compound,Euclidean distance (786-O),Euclidean distance (A549),Euclidean distance (DU145),Euclidean distance (FB),Euclidean distance (HEPG2),Euclidean distance (OVCAR4)
CCc1c(C(=O)C(N)=O)c2c(OCC(=O)O)cccc2n1Cc1ccccc1,0.933,1.14,1.33,0.633,0.812,0.982
COc1ccc(C=O)cc1 [p-Anisaldehyde],1.24,0.754,0.627,0.751,0.785,1.16
C=CC1CN2CCC1CC2C(O)c1ccnc2ccccc12 (configuration not stated),1.34,0.884,1.11,0.875,0.638,1.13
CCC(=O)O[C@H]1CC[C@H]2[C@@H]3CC[C@H]4CC(=O)[C@H](C)C[C@]4(C)[C@H]3CC[C@]12C [Drostanolone Propionate],0.791,1.02,0.706,0.585,1.34,0.745
O=P(O)(NCCCl)NCCCl [Palifosfamide],1.23,0.923,1.53,1.11,0.698,1.21
C[C@]12CC[C@@H](O)C[C@@H]1CC[C@@H]1[C@@H]2CC[C@]2(C)C(=O)CC[C@@H]12 [Androsterone],1.51,0.773,1.2,1.28,0.665,1.07
Cn1c(CCCCCCC(=O)NO)nc2cc(N(CCCl)CCCl)ccc21 [Tinostamustine(EDO-S101)],3.61,3.53,3.45,2.57,2.74,3.16
Clc1ccc(C(OCCN2CCCCC2)c2ccccc2)cc1 (configuration not stated) [Cloperastine hydrochloride],0.838,1.16,1.16,0.914,1.43,1.16
CN1C[C@H](C(=O)N[C@]2(C)O[C@@]3(O)[C@@H]4CCCN4C(=O)[C@H](Cc4ccccc4)N3C2=O)C[C@@H]2c3cccc4[nH]cc(c34)C[C@H]21 [Dihydroergotamine Mesylate],1.1,1.93,0.862,1.05,1.1,1.25
CCC12C=CCN3CC[C@@]4(c5ccc(OC)cc5N(C)[C@H]4[C@@](O)(C(=O)OC)[C@@H]1OC(C)=O)[C@@H]32 (some centres not stated) [Vindoline],1.01,0.491,0.771,0.943,0.607,0.946
Cc1ccc2c(c1)[C@]13CCCC[C@@H]1[C@H](C2)N(C)CC3 [Dimemorfan phosphate],1.28,1.25,1.36,3.6,2.34,1.19
C[C@H]1O[C@H](O[C@H]2[C@H](O)[C@@H](O)[C@@H](O)[C@H](O)[C@@H]2O)[C@@H](N)C[C@@H]1NC(=N)C(=O)O [Kasugamycin hydrochloride],1.08,0.816,0.855,1.2,0.528,0.934
Oc1cccc2cccnc12 [8-Hydroxyquinoline],4.55,1.4,2.11,6.09,1.99,1.56
CC(C)[N+](C)(CCC(C(N)=O)(c1ccccc1)c1ccccc1)C(C)C [Isopropamide Iodide],1.26,0.953,1.08,1.25,0.717,1.23
CC(C)(C)c1cc(C=C(C#N)C#N)cc(Br)c1O,1.41,1.74,0.863,1.1,1.39,1.52
C=C[C@H]1CN2CC[C@H]1C[C@H]2[C@H](O)c1ccnc2ccccc12 [Cinchonidine],1.49,0.828,1.16,1.09,0.521,1.1
C/C=C(\C)C(=O)N[C@@H](c1ccccc1)[C@@H](O)C(=O)O[C@H]1C[C@@]2(O)[C@@H](OC(=O)c3ccccc3)[C@@H]3[C@]4(OC(C)=O)CO[C@@H]4C[C@H](O)[C@@]3(C)C(=O)[C@H](OC(C)=O)C(=C1C)C2(C)C [Cephalomannine],2.74,3.24,3.48,2.32,2.11,2.98
CC(=O)Nc1ccc(OC[C@](C)(O)C(=O)Nc2ccc([N+](=O)[O-])c(C(F)(F)F)c2)cc1 [Andarine],1.46,1.78,0.858,0.758,0.703,1
O=C(Oc1ccc([N+](=O)[O-])cc1)N1CCC(C(O)(c2ccc3c(c2)OCO3)c2ccc3c(c2)OCO3)CC1,1.24,1.34,1.4,1.86,1.15,1.12
CC(C)(C)[C@]1(O)CC2OC(=O)CC23C(=O)OC2OC(=O)[C@H](O)C231 (some centres not stated) [Bilobalide],1,1.09,0.515,0.78,0.996,1.47
O=[N+]([O-])C(Br)(CO)CO [Bronopol],1.36,1.03,1.02,0.825,0.735,1.59
NCC(O)c1ccc(O)cc1 (configuration not stated) [(+.-)-Octopamine HCl],1.71,0.639,0.896,0.934,0.45,1.03
NC(=O)CN1CC(c2ccccc2)CC1=O (configuration not stated) [Phenylpiracetam],1.05,1.45,0.789,0.956,0.413,1.3

# — the supplement of paper PMC10127200
